# Results filed as inconclusive are left out. A call without a number means that no potency is given here. Calls of active or inactive are those of the source. Calls follow the shape of the dose curve; as a rule, active = well fitted activation curve with a large enough effect; inconclusive = small, poorly fitted or top-dose-only effect; inactive = flat fitted curve, though single readings scatter.
# Experiment: FLuc inhibitory activity for the follow-up compounds in a cell-based translational read-through assay
# Conditions: GripTite 293 FLucUGA read-through, luminescence, 48 h; series mostly up to 38.3 µM
# Source text: NCGC Assay Overview: Firefly (Photinus pyralis) luciferase is one of the most commonly used transcriptional reporters. It is considered one of the more dynamically responsive reporters - that is, responsive to changes in reporter transcription - as it requires no post-translational modifications and is enzymatically active directly after protein synthesis (Wood, 1998). With no endogenous expression in mammalian cells and without the requirement of external excitation, it offers very little background signal, thus generally providing excellent signal to background for most assays. Previous profiling work to determine the prevalence of compounds that affect FLuc enzymatic activity (PubChem AID 411) identified that ~3% of the MLSMR library (then at ~72K) inhibited FLuc (Auld et al., 2008). […] Of the compounds identified in this profile that inhibited FLuc, 151 compounds were selected for further analysis, in an effort to better understand their mode of inhibiting FLuc. The assay described here was to determine the activity of the compounds in a cell-based firefly luciferase reporter gene assay originally designed to identify compounds that enchanced translational read-through of a FLuc cDNA that contained a premature stop codon (Auld et al., 2009; Auld et al., 2010). Compounds that enhance translational read-through or compounds that stabilize FLuc intracellularly are identified as active compounds in the assay.
# NCGC Assay Protocol Summary: Reagents: Transient transfection of FlucUGA construct: TransFast Transfection Reagent (Promega #E2431); FLucUGA construct (refer to Auld et al., 2009) #GripTite 293 MSR Cell Line (Invitrogen #R795-07) #Complete growth media: DMEM (Invitrogen #11965), 10% HIFBS, 0.1mM MEM NEAA, 5mL/L pen-strep (of 5000U/mL stock), 600ug/mL Geneticin #Assay media: DMEM without phenol red (Invitrogen #21063), 5% charcoal-stripped HIFBS (Hyclone #SH30071.03), 0.1mM MEM NEAA In-house detection reagent: 300mM Tris-HCl, 300mM Trizma base, 300mM MgCl, 1% Triton-X100, 5mM DTT, 500uM Coenzyme A trilithium salt (Sigma #C3019),450uM ATP (Sigma #A7699), 1mM D-luciferin sodium salt monohydrate (Biosynth #L8240) Control compounds used were two known firefly luciferase inhibitors (3-(5-(3-chlorophenyl)-1,2,4-oxadiazol-3-yl)benzoic acid and 5-(2-fluorophenyl)-3-phenyl-1,2,4-oxadiazole), and DMSO. Assay Summary: Transient transfection of FlucUGA construct: Day 1: GripTite cells were plated in T175 flasks at a density of 1.75 x 10^7 cells/T175 flask in complete growth media without Geneticin and allowed to grow ON in a 37 degrees Celsius incubator. Day 2: Cells in T175 flask were transfected - with 10ug of DNA and 30uL Transfast in 12mL complete growth media without serum and without Geneticin for 4 hours at 37 degrees Celsius. After incubation, cells were trypsinized, spun down, and resuspended to a concentration of 3.3 x 10^5 cells/mL in assay media. 6uL of cells in assay buffer were dispensed at 2000cells/well (3.3 x 10^5 cells/mL) into Greiner solid-white TC-treated 1536-well plates using a Multidrop Combi (Thermo Fisher Scientific). Plates were incubated for one hour at 37 degree Celsius, 95% humidity, 5% CO2. These assay plates were then treated with 23nL of compound or DMSO using a Kalypsys pin tool, which allows for delivery of a 12-point titration of each compound to the assay plate, with a final compound concentration ranging from approximately ~38uM to 0.2nM. Assay plates were then incubated for 48 hours. After incubation, plates were washed three times with DPBS (7uL/well). After the third wash, 6uL of DPBS was added to each well. 3uL of 3X luciferase detection reagent was then added to each well using a flying reagent dispenser (FRD). After a 15 minute incubation to allow for cell lysis, luciferase activity was measured using a ViewLux CCD imager (PerkinElmer), with an average exposure time of 2-12 seconds.
row,Structure (SMILES),Potency
1,Nc1ccc(-c2nc3cc(N)ccc3s2)cc1,14.2 µM (active)
2,CCCOc1cccc(C(=O)Nc2ccc(-c3nc4ccccc4s3)c(Cl)c2)c1,inactive
3,O=C(Nc1ccccc1C(=O)O)c1ccc(NC(=O)C2CCCO2)cc1 (stereo not given),inactive
4,CC(C)c1ccc(C(=O)Nc2ccc(-c3nc4ccccc4s3)c(Cl)c2)cc1,inactive
5,O=C(O)c1cccc(NC(=O)c2cccc(S(=O)(=O)N3CCc4ccccc43)c2)c1,inactive
6,c1ccc2sc(-c3ccc4c(c3)OCO4)nc2c1,1.26 µM (active)
7,O=C(Nc1ccccc1C(=O)O)c1cccc(S(=O)(=O)N2CCCC2)c1,inactive
8,Cc1ccc(C(=O)Nc2ccc(C(=O)O)cc2)cc1S(=O)(=O)Nc1ccccc1,inactive
9,O=C(Nc1ccccc1C(=O)O)c1cccc(NC(=O)c2ccc(Br)o2)c1,inactive
10,CCOc1ccc2nc(NC(=O)c3cc([N+](=O)[O-])ccc3N3CCOCC3)sc2c1,inactive
11,O=C(Cc1ccc(Cl)cc1)Nc1cccc(C(=O)Nc2ccccc2C(=O)O)c1,inactive
12,Cc1ccc(C(=O)Nc2ccccc2C(=O)O)cc1S(=O)(=O)N1CCCCCC1,14.2 µM (active)
13,O=C(Nc1ccccc1C(=O)O)c1ccc(NC(=O)C2CC2)cc1,inactive
14,Cc1ccc(C(=O)Nc2cccc(C(=O)O)c2)cc1S(=O)(=O)N1CCCCC1,0.895 µM (active)
15,COc1c(C)cccc1C(=O)Nc1ccc(-c2nc3ccccc3s2)c(Cl)c1,inactive
16,Cc1ccc(S(=O)(=O)N2CCN(C(=O)c3ccccc3-c3nc4ccccc4s3)CC2)c(C)c1,inactive
17,Cc1ccc(C(=O)Nc2cccc(C(=O)O)c2)cc1S(=O)(=O)N1CCCC1,2 µM (active)
18,COc1ccc2nc(NC(=O)CCc3ccc(OC)c(OC)c3)sc2c1,inactive
19,O=C(Nc1c(Cl)cc(Cl)cc1-c1nc2ccccc2s1)c1ccc(Br)o1,3.18 µM (active)
20,COc1ccc(-c2cccc(C(=O)Nc3cccc(C(=O)O)c3)c2)cc1,11.3 µM (active)

row,Structure (SMILES),Potency
1,C/C(=N\NC(=O)c1ccccc1NC(=O)c1ccc(Cl)cc1)c1ccncc1,0.283 µM (active)
2,Cc1ccc(C(=O)O/N=C(\N)c2ccccn2)cc1,3.56 µM (active)
3,O=C(O)c1cccc(NC(=O)c2ccc(Cl)c(S(=O)(=O)N3CCCCCC3)c2)c1,0.711 µM (active)
4,O=C(Cc1ccccc1)Nc1ccccc1C(=O)Nc1ccc(C(=O)O)cc1,inactive
5,Nc1ccccc1-c1nc2ccccc2s1,17.9 µM (active)
6,CN(C)S(=O)(=O)c1ccc(C(=O)Nc2cccc(C(=O)O)c2)cc1,inactive
7,Cc1cccc(C(=O)Nc2ccc(-c3nc4ccccc4s3)cc2Cl)c1,inactive
8,COc1ccc(C(=O)Nc2ccccc2C(=O)Nc2ccc(C(=O)O)cc2)cc1,25.2 µM (active)
9,Nc1ccc(C(=O)Nc2ccccc2C(=O)O)cc1,inactive
10,COc1ccc(-c2nc3ccccc3s2)cc1O,5.65 µM (active)
11,O=C(O)c1cccc(NC(=O)c2cccc(NC(=O)C3CCCO3)c2)c1 (stereo not given),inactive
12,COc1ccc(-c2nc3ccccc3s2)cc1NC(=O)c1ccc(F)cc1,inactive
13,O=C(Nc1ccccc1-c1nc2ccccc2s1)c1cccnc1,inactive
14,Nc1ccc(-c2nc3ccc(C(=O)O)cc3s2)cc1,0.283 µM (active)
15,Cc1ccc2nc(-c3ccc(N)cc3)sc2c1,0.04 µM (active)
16,O=C(O)c1cccc(NC(=O)c2ccc(S(=O)(=O)c3ccccc3)cc2)c1,inactive
17,O=C(Cc1ccccc1)Nc1ccc(C(=O)Nc2ccccc2C(=O)O)cc1,inactive
18,Nc1ccccc1C(=O)Nc1cccc(C(=O)O)c1,28.3 µM (active)
19,O=C(O)c1cccc(NC(=O)c2cccc(S(=O)(=O)N3CCc4ccccc4C3)c2)c1,inactive
20,COc1cc(OC)cc(C(=O)Nc2ccc(-c3nc4ccccc4s3)c(C)c2)c1,inactive

# From PubChem BioAssay AID602476 (National Center for Advancing Translational Sciences (NCATS), 2012)
